This is an account of results in PubChem BioAssay (NCATS).

Records with an inconclusive call do not appear. Where a call stands in place of a potency, no number is given. Calls of active or inactive are those of the source. Calls follow the shape of the dose curve; as a rule, active = well fitted inhibition curve with a large enough effect; inconclusive = small, poorly fitted or top-dose-only effect; inactive = no such curve, though single readings can be large or run the other way. Bridge positions count the residues as written; N and C are the ends. Square brackets hold non-standard residues; d marks the D form. Peptide text beside a SMILES is read from it. * marks the point of attachment. Ileψ(thiazoline)Cys = CC[C@H](C)[C@H](N)C1=N[C@H](C(=O)*)CS1; d(aIle) = CC[C@H](C)[C@@H](N)C(=O)O; dOrn = NCCC[C@@H](N)C(=O)O
Potency is read from the fitted curve at half-maximal effect.

The nature of the test: S16 Schwann cell PMP22 intronic element firefly luciferase assay (AID 624032). Also: nearly all actives have a fitted effect of over 30% in size. As to conditions: S16 rat Schwann cells, PMP22 element FLuc, 24 h; series mostly up to 25.7 µM. The essentials: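 Luciferase reporter of PMP22 intronic-element expression in stably transfected S16 rat Schwann cells, read by ONE-Glo luminescence after 24 h compound exposure at 37 C. Activity scaled between DMSO (0%) and positive-control PTC124; concentration-effect curves quality-classified.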
Take `CN1CCO[C@H](c2ccccc2)c2ccccc2C1`: the Potency result is “inactive”.
With `C[C@H](CCC(=O)O)[C@H]1CC[C@@H]2[C@@H]3[C@@H](O)C[C@H]4C[C@@H](O)CC[C@@]4(C)[C@H]3CC[C@@]21C`, the Potency entry is “inactive”.
In the case of `CCN(CCCCOC(=O)c1ccc(OC)c(OC)c1)[C@@H](C)Cc1ccc(OC)cc1`, the Potency result was “inactive”.
As for `CCC(=O)OCC(=O)[C@@]1(OC(=O)CC)[C@H](C)C[C@@H]2[C@@H]3[C@H]([C@@H](O)C[C@@]21C)[C@]1(C)C=CC(=O)C=C1C[C@@H]3Cl`, the Potency entry was “inactive”.
Take `C[C@H](C(=O)O)c1cccc(Oc2ccccc2)c1`: the Potency entry is “inactive”.
Next, `CC1(C)[C@@H](OC(=O)CCC(=O)O)CC[C@@]2(C)[C@H]1CC[C@@]1(C)[C@H]2C(=O)C=C2[C@H]3C[C@](C)(C(=O)O)CC[C@]3(C)CC[C@@]21C`: “inactive”; `CCOC(=O)O[C@@H](C)OC(=O)[C@@H]1N2C(=O)[C@@H](NC(=O)[C@@H](N)c3ccccc3)[C@H]2SC1(C)C`: “inactive”; `Cc1ccsc1/C=C\C1=NCCCN1C`: “inactive”.
With `Cc1cccc(CN2CCN([C@@H](c3ccccc3)c3ccc(Cl)cc3)CC2)c1`, the Potency entry is “inactive”.
On to `C#C[C@]1(O)CC[C@@H]2[C@H]3CCC4=CCCC[C@@H]4[C@@H]3CC[C@@]21C`, for which the Potency is 5.49 µM (active).
Take `CC[C@H](C)[C@H](N)C1=N[C@H](C(=O)N[C@@H](CC(C)C)C(=O)N[C@@H](CCC(=O)O)C(=O)N[C@@H](C(=O)N[C@H]2CCCCNC(=O)[C@@H](CC(N)=O)NC(=O)[C@@H](CC(=O)O)NC(=O)[C@@H](Cc3cnc[nH]3)NC(=O)[C@@H](Cc3ccccc3)NC(=O)[C@@H]([C@@H](C)CC)NC(=O)[C@@H](CCCN)NC2=O)[C@@H](C)CC)CS1` ({Ileψ(thiazoline)Cys}-LE[d(aIle)]K[dOrn][d(aIle)][dF][dH][dD][dN]; lactam 4-C): the Potency entry was “inactive”.
